The results in this text go back to PubChem BioAssay.

Each structure is given as a SMILES string. Values joined by “and” are separate entries in the source; they are usually repeats but may differ in a detail not shown here. Identical values can stand only once. Active and inactive are the calls of the source.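 The calls were made as follows, unless noted: active = compounds whose cell count with miR-34 switched on is under 0.7 times the count with it off; inactive = the rest.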

A short description of experiment [1]: sensitizers of A549 cells to miR-34 induction, primary screen, imaging, A549 dox-inducible miR-34, nuclei and caspase counts (AID 1347080). Also: test concentration not given here. The conditions noted are these: A549 miR-34 inducible, Hoechst nuclei count, 48 h.
Experiment [2] in a line: survival rescue of mitochondrial mutant cells in low glucose, primary screen, MELAS cybrids, Rieske KO mouse fibroblasts, CellTiter-Glo (AID 1508586;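 active = mean z-score across replicates of 1.96 or higher in either the MELAS or the Rieske mutant cell line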;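 also: test concentration not given here; z relative to plate mean and SD of compound and empty wells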). (Cellular ATP, detected with luciferase, serves as a proxy for viable cell number.)
The nature of experiment [3]: viability rescue of complex I mutant cybrids, primary screen, cell-based, galactose medium, ATP luminescence (AID 1645843;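 active = z-score of at least 1.8 in each of two replicates, scored against plate mean and spread of sample wells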;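 also: positive z means more ATP and so rescue of galactose-driven cybrid death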). The conditions noted are these: complex I mutant cybrid cells, 72 h, stronger effect = higher value.
Where [4] appears, read: stronger effect = lower value, cell number ratio, induced over uninduced.
The mark [5] stands for this setting: measured here: relative caspase fold change +Dox/-Dox.
The mark [6] stands for this setting: measured here: total cells with miR-34 induction, stronger effect = lower value.
Where [7] appears, read: measured here: total cells without miR-34 induction.
Setting [8] is: MELAS cybrid survival, CellTiter-Glo 48 h, stronger effect = higher value.
Where [9] appears, read: Rieske KO mouse fibroblast survival, CellTiter-Glo 72 h.

For `COc1ccc(-c2oc3c(CC=C(C)C)c(OC4OC(CO)C(O)C(O)C4O)cc(O)c3c(=O)c2OC2OC(C)C(O)C(O)C2O)cc1` (stereo not given), the fold change is 0.929 (inactive) and 0.864 (inactive) in experiment [1] (setting [4]); 1.15 and 1.26 in experiment [1] (setting [5]). The cell count in experiment [1] (setting [6]) is 9660 and 9050; in experiment [1] (setting [7]), 10400 and 10500. Also, the z-score in experiment [2] (setting [8]) is -0.309 (inactive); in experiment [2] (setting [9]) it was 0.107; in experiment [3], 0.865 (inactive).
Take `CC[C@H](C)C(=O)O[C@H]1C[C@H](O)C=C2C=C[C@H](C)[C@H](CC[C@@H]3C[C@@H](O)CC(=O)O3)[C@H]21`: the results for the fold change in experiment [1] (setting [4]) and in experiment [1] (setting [5]) were 0.872 (inactive) and 2.14, respectively. Besides, the cell count in experiment [1] (setting [6]) came out at 9300; in experiment [1] (setting [7]), 10700. Besides, the results for the z-score in experiment [2] (setting [8]), in experiment [2] (setting [9]) and in experiment [3] were 0.0534 (inactive), -0.0126 and 0.555 (inactive), respectively.
On to `CC(C)(C)Nc1nc(N)c(C(=O)c2ccccc2)s1`, for which the fold change is 0.899 (inactive) in experiment [1] (setting [4]) and 0.5 in experiment [1] (setting [5]). Also, the results for the cell count in experiment [1] (setting [6]) and in experiment [1] (setting [7]) were 6780 and 7540, respectively. The z-score is 3.13 (active) in experiment [2] (setting [8]), 0.287 in experiment [2] (setting [9]) and 0.55 (inactive) in experiment [3].
With `CCN(CC)C(=O)c1c(NC(=O)c2cccs2)sc2c1CCCC2`, the fold change in experiment [1] (setting [4]) is 1.02 (inactive); in experiment [1] (setting [5]), 0.802. Moreover, the cell count in experiment [1] (setting [6]) worked out at 1650; in experiment [1] (setting [7]), 1620. The z-score was 0.194 (inactive) in experiment [2] (setting [8]), 0.0357 in experiment [2] (setting [9]) and -0.49 (inactive) in experiment [3].
For `O=C1CN(C(=O)Nc2nncs2)CCN1Cc1cccc(F)c1`, the fold change in experiment [1] (setting [4]) was 0.896 (inactive); in experiment [1] (setting [5]), 1.07. Besides, the cell count in experiment [1] (setting [6]) is 9320; in experiment [1] (setting [7]) it was 10400. Besides, the z-score in experiment [2] (setting [8]) was 0.315 (inactive); in experiment [2] (setting [9]) it was -0.441; in experiment [3] it was -0.53 (inactive).
With `O=c1ccc2ccccc2[nH]1`, the fold change was 0.871 (inactive) in experiment [1] (setting [4]) and 0.441 in experiment [1] (setting [5]). Besides, the cell count in experiment [1] (setting [6]) turned out to be 8280; in experiment [1] (setting [7]), 9510. The z-score was 1.28 (inactive) in experiment [2] (setting [8]), 0.0217 in experiment [2] (setting [9]) and 0.98 (inactive) in experiment [3].
As to `CCc1ccccc1-c1cc(C)nc(N)n1`, the fold change in experiment [1] (setting [4]) is 0.887 (inactive); in experiment [1] (setting [5]), 1.81. For the same compound, the cell count in experiment [1] (setting [6]) stood at 8420; in experiment [1] (setting [7]), 9490. Besides, the z-score in experiment [2] (setting [8]) is -0.131 (inactive); in experiment [2] (setting [9]), -1.38; in experiment [3], -0.555 (inactive).
For `COC(=O)CN1CCN(c2ncnc3sccc23)C(C)C1=O` (stereo not given), the fold change is 0.854 (inactive) in experiment [1] (setting [4]) and 1.54 in experiment [1] (setting [5]). Besides, the cell count is 7880 in experiment [1] (setting [6]) and 9220 in experiment [1] (setting [7]). The z-score in experiment [2] (setting [8]) was 0.221 (inactive); in experiment [2] (setting [9]), 0.142; in experiment [3], -0.055 (inactive).
For `CC(C)(N)c1cn(C2CCN(c3nc(N)nc4nc[nH]c34)CC2)nn1`, the fold change in experiment [1] (setting [4]) is 0.945 (inactive); in experiment [1] (setting [5]), 0.882. The cell count in experiment [1] (setting [6]) amounted to 9180; in experiment [1] (setting [7]), 9720. Besides, the z-score in experiment [2] (setting [8]) is 1.11 (inactive); in experiment [2] (setting [9]) it was -0.203; in experiment [3], -0.545 (inactive).
Regarding `Cc1nc(C)c(-c2ccnc(N)n2)s1`, the values for the fold change in experiment [1] (setting [4]) and in experiment [1] (setting [5]) were 0.869 (inactive) and 0.21, respectively. In addition, the cell count in experiment [1] (setting [6]) is 8060; in experiment [1] (setting [7]) it was 9270. Further, the figures for the z-score in experiment [2] (setting [8]), in experiment [2] (setting [9]) and in experiment [3] were 0.483 (inactive), -0.306 and -0.255 (inactive), respectively.
For the compound `COc1ccc(C(=O)Nc2c(Cl)cncc2Cl)cc1OC1CCCC1`, the fold change is 0.898 (inactive) in experiment [1] (setting [4]) and 0.397 in experiment [1] (setting [5]). The cell count was determined as 7850 in experiment [1] (setting [6]) and 8740 in experiment [1] (setting [7]). Moreover, the z-score was 0.807 (inactive) in experiment [2] (setting [8]), 0.781 in experiment [2] (setting [9]) and 0.215 (inactive) in experiment [3].
Turning to `NCc1ccc(-c2cccs2)cc1`, the fold change in experiment [1] (setting [4]) was 0.89 (inactive); in experiment [1] (setting [5]) it was 0.746. Moreover, the cell count in experiment [1] (setting [6]) was 8580; in experiment [1] (setting [7]) it was 9650. Further, the z-score was -0.349 (inactive) in experiment [2] (setting [8]), -0.59 in experiment [2] (setting [9]) and 0.51 (inactive) in experiment [3].
In the case of `O=C(O)CCCCc1ccccc1`, the figures for the fold change in experiment [1] (setting [4]) and in experiment [1] (setting [5]) were 0.916 (inactive) and 0.396, respectively. For the same compound, the cell count in experiment [1] (setting [6]) came to 9010; in experiment [1] (setting [7]) it was 9830. The z-score is 0.335 (inactive) in experiment [2] (setting [8]), -0.289 in experiment [2] (setting [9]) and 0.82 (inactive) in experiment [3].
As for `O=C(NN=Cc1cc(Br)c(O)c(Br)c1O)c1cccc(Br)c1`, the fold change in experiment [1] (setting [4]) is 0.911 (inactive); in experiment [1] (setting [5]) it was 0.461. The cell count in experiment [1] (setting [6]) is 2930; in experiment [1] (setting [7]), 3220. Besides, the z-score in experiment [2] (setting [8]) is 1.44 (inactive); in experiment [2] (setting [9]), 0.907; in experiment [3], -2.57 (inactive).
As for `O=c1c2nccnc2ncn1Cc1ccc2nsnc2c1`, the fold change is 0.878 (inactive) in experiment [1] (setting [4]) and 1.36 in experiment [1] (setting [5]). Also, the cell count in experiment [1] (setting [6]) amounted to 8120; in experiment [1] (setting [7]), 9250. Also, the z-score is -0.0326 (inactive) in experiment [2] (setting [8]), -0.667 in experiment [2] (setting [9]) and -0.53 (inactive) in experiment [3].
Consider `COc1ccc(CN(C)C(=O)Nc2nc(-c3ccccc3)ns2)cc1`, for which the fold change in experiment [1] (setting [4]) is 0.886 (inactive); in experiment [1] (setting [5]) it was 1.46. Besides, the cell count turned out to be 6810 in experiment [1] (setting [6]) and 7690 in experiment [1] (setting [7]). For the same compound, the z-score is -0.0703 (inactive) in experiment [2] (setting [8]), 0.35 in experiment [2] (setting [9]) and 0.77 (inactive) in experiment [3].
In the case of `NNC(=O)c1ccc(-c2ccccc2Cl)o1`, the figures for the fold change in experiment [1] (setting [4]) and in experiment [1] (setting [5]) were 0.826 (inactive) and 0.386, respectively. The cell count in experiment [1] (setting [6]) amounted to 7740; in experiment [1] (setting [7]) it was 9360. Moreover, the z-score in experiment [2] (setting [8]) was 0.702 (inactive); in experiment [2] (setting [9]) it was -0.293; in experiment [3], 0.765 (inactive).
For the compound `OCCN1CC(O)C(O)C(O)C1CO` (stereo not given), the fold change in experiment [1] (setting [4]) is 0.949 (inactive) and 0.938 (inactive); in experiment [1] (setting [5]) it was 1.7 and 0.717. Moreover, the cell count in experiment [1] (setting [6]) was 10100 and 10300; in experiment [1] (setting [7]), 10600 and 11000. The figures for the z-score in experiment [2] (setting [8]), in experiment [2] (setting [9]) and in experiment [3] were -0.386 (inactive), 0.318 and 0.805 (inactive), respectively.
Take `COc1cc(CC2COC(=O)C2Cc2ccc(O)c(OC)c2)ccc1O` (stereo not given): the fold change in experiment [1] (setting [4]) was 0.888 (inactive); in experiment [1] (setting [5]) it was 0.681. Further, the cell count turned out to be 8440 in experiment [1] (setting [6]) and 9500 in experiment [1] (setting [7]). Further, the z-score was -1.09 (inactive) in experiment [2] (setting [8]), -0.0925 in experiment [2] (setting [9]) and -0.07 (inactive) in experiment [3].
With `COc1cccc(OC)c1-c1ccc(C(=O)Nc2cccnc2)o1`, the figures for the fold change in experiment [1] (setting [4]) and in experiment [1] (setting [5]) were 0.893 (inactive) and 2.2, respectively. The cell count in experiment [1] (setting [6]) is 7930; in experiment [1] (setting [7]), 8880. Also, the z-score in experiment [2] (setting [8]) is 0.0755 (inactive); in experiment [2] (setting [9]), 0.502; in experiment [3], -0.555 (inactive).
